HCV inhibitor: blocks hepatitis C virus. Huh7.5.1 HCVcc-Cre infection, luciferase reporter, 44 h. AID 651820. Potency, µM (highest dose often 41.8 µM), for inactives: at the top dose activity change, negative = inhibition, usual class: inhibitors. 340,000 compounds, 3.4% hits; note: potency is the fitted concentration of half-maximal effect
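HCVcc-Cre virus at an moi near 0.5 was added right after compound to cells cultured 4 h from seeding (1,000 cells/well). Luciferase activity was determined 44 h later, 15 min after substrate addition at RT.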
AmpC no deterg: blocks E. coli AmpC beta-lactamase in detergent-free assay; P00811; AmpC nitrocefin hydrolysis, absorbance 480 nm, 0.0001% Triton; Potency, µM (doses to about 57.1 µM), inactives show at the highest dose activity change, negative = inhibition, most hits filed as inhibitors; 330,000 compounds, 0.52% hits;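 note: potency is the fitted concentration of half-maximal effect; plate controls were no compound for no effect and no enzyme for full effect; nearly all actives have a fitted effect of over 20% in size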
Target sequence (P00811 whole entry, looked up): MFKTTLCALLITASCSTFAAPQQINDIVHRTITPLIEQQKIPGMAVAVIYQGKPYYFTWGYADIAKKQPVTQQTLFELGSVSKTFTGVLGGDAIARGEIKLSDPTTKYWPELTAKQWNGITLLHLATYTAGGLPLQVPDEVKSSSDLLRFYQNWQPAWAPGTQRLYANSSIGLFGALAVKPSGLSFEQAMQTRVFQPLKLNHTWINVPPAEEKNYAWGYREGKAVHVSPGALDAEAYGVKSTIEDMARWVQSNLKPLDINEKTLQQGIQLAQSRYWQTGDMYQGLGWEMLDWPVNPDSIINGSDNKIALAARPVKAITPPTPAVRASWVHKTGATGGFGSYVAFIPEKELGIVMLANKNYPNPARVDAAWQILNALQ
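AmpC (5.3 nM in the dispensed reagent) in 20 mM phosphate pH 7.0 with 0.01% (detergent screen) or 0.0001% Triton X-100 was preincubated with compounds for 15 min at room temperature. Nitrocefin was then added from an 800 uM solution, and hydrolysis was followed at 480 nm.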
FMDV inh: foot and mouth disease virus antiviral activity. Potency, µM (series often up to 57.9 µM), without a hit: top-dose activity change, negative = inhibition, usual class: inhibitors. 410,000 compounds, 1.2% hits. FMDV antiviral cell-based qHTS; calls by dose curve; tested in HEK293T cells; note: read-out not given here; potency is the fitted concentration of half-maximal effect; nearly all actives have a fitted effect of over 45% in size
HCMV antiviral: blocks human cytomegalovirus replication. HFF cells, HCMV-luciferase reporter, 72 h; stronger effect = lower value. 410,000 compounds, 4.5% hits. activity change, negative = inhibition, % at 57.5 µM; in the data active = activity change below about -60%; inconclusive = no clear call, values can overlap the other calls; inactive = above about -39%
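Screen run at 2 compound doses on HFFs infected with reporter HCMV, MOI 1 PFU/cell. Luciferase activity from cell lysates at 72 h post infection gave inhibition relative to buffer-only and Salinomycin wells.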
AmpC detergent: blocks E. coli AmpC beta-lactamase in detergent assay; P00811; AmpC hydrolysis of nitrocefin, absorbance 480 nm, 0.01% Triton; Potency, µM (titrated, usually from 114 µM), inactives show at the highest dose activity change, negative = inhibition, hits mostly inhibitors; 370,000 compounds, 0.041% hits; AID 485294;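 note: potency is the fitted concentration of half-maximal effect; 0% = no-compound wells and -100% = no-enzyme wells; nearly all actives have a fitted effect of over 25% in size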
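AmpC (5.3 nM in the dispensed reagent) in 20 mM phosphate pH 7.0 with 0.01% (detergent screen) or 0.0001% Triton X-100 was preincubated with compounds for 15 min at room temperature. Nitrocefin was then added from an 800 uM solution, and hydrolysis was followed at 480 nm.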
Numbers without * were called inactive; ? = inconclusive; nt = no result given; + = active, no number; ! = not confirmed by another sample; [ ] = another dose, or the depositor's remark. Compounds with a hit are over-represented: about 7.3% of the library has one in this group of screens. Unless noted, calls come from the whole dose curve; as a rule, active = well fitted curve in the direction sought with a large enough effect; inconclusive = small, poorly fitted or top-dose-only effect, or another doubt; inactive = no such curve, though single readings can be large; an effect the other way counts as inactive or inconclusive. Unless noted, % is set by controls: 0 for no effect and ±100 for the full control effect.

SMILES	HCV inhibitor	AmpC no deterg	FMDV inh	HCMV antiviral	AmpC detergent
c1ccc(-c2ccc(OCCCNC3CCCC3)cc2)cc1	11µM*	28%	-29%	-21	-6%
O=C(N/N=C/c1ccco1)C1CCCC1	9%	2%	-20%	nt	-8%
COc1ccc2c(C)nc(Nc3nc(C)c(C)c(=O)[nH]3)nc2c1	?	-14%	51%	-102*	-12%
COc1ccc(OC)c(S(=O)(=O)ON2C(=O)c3ccccc3C2=O)c1	-17%	?	?	-29	40µM*
C=CCC(C#N)(c1ccc(OC)c(OC)c1)c1cnccn1 (stereo unspecified)	-1%	-1%	-10%	-65*	-7%
CC(C)n1c(O)c(C2c3cc(Cl)ccc3Oc3[nH]c(=O)n(C(C)C)c(=O)c32)c(=O)[nH]c1=O (stereo unspecified)	5µM*	-26%	3.5µM*	nt	3%
CCc1ccccc1NCc1nnc2n1CCCCC2	nt	nt	-10%	3	18%
CCCCCCNC(=O)O[C@H]1C[C@@H]2C(=O)N(c3ccccc3)C(=O)[C@@H]2[C@@H]2CN(S(=O)(=O)c3ccc(C)cc3)C[C@]12O	nt	nt	-6%	3	nt
COc1ccc(Cl)cc1C(=O)O/N=C(\N)c1ccncc1	22µM*	23%	10%	40	-2%
CC(=O)Nc1ccc(S(=O)(=O)Nc2ccc3c(c2)CCC3)cc1	?	89%	1%	-60*	-13%
COc1ccc(C2(c3ccc(OC)cc3)NC(=O)N(CC(=O)Nc3ccc(OC(F)F)cc3)C2=O)cc1	13µM*	-32%	?	12	-11%
CCC(=O)N1CCc2cc(Br)cc(S(=O)(=O)CCC(=O)NCc3ccc(C)cc3)c21	nt	nt	17%	3	-4%
CCOc1ccccc1C(=O)NCC(=O)OCc1csc(CC(=O)Nc2ccc(C)cc2)n1	-2%	1%	16%	2	5%
CCN(CC)c1ccc(/C=C2/SC(=O)N(C(C)C)C2=O)o1	?	-24%	11%	-86*	-14%
CSCC(C)N1CCC(n2nccc2NC(=O)CCCc2ccccc2)CC1 (stereo unspecified)	6%	30%	-8%	+	-14%
O=C(NCC1Cc2cccc(-c3cnccn3)c2O1)c1ccc(F)c(Cl)c1 (stereo unspecified)	nt	nt	-6%	nt	nt
Cc1ccc([N+](=O)[O-])cc1S(=O)(=O)NCC1COc2ccccc2O1 (stereo unspecified)	?	-28%	12%	-68*	0%
O=C(N/N=C\c1c(O)ccc2ccccc12)c1ccc(O)cc1	?	-55%	26%	-98*	-18%
CCOC(=O)c1c(NC(=O)CSC2=NN3CCCC(=O)N=C3S2)sc2c1CCCCC2	8.9µM*	-7%	-45%	63	-21%
COc1ccc(N(Cc2cccs2)C(=O)c2ccc(OC)c(Cl)c2)cc1	nt	nt	-5%	-91*	17%
Cc1ccc(/C([O-])=C(/C(=S)NCc2ccco2)[n+]2ccccc2)cc1	nt	-15%	nt	nt	?
O=C(/C=C/c1cccs1)c1cc(F)ccc1OC(=O)N1CCOCC1	?	nt	22µM*	-16	nt
COc1ccc(OC)c(NC(=O)c2cc3c(=O)oc4ccccc4c3s2)c1	nt	nt	-5%	10	8%
CCC(=O)Nc1nc2ccccc2n1CCN1CCOCC1	3%	-7%	-5%	-21	?
CCc1ccc(CNc2ccc3c(c2)ncn3C(C)(C)C)cc1	-29%	47%	0%	-64*!	0%
SMILES	HCV inhibitor	AmpC no deterg	FMDV inh	HCMV antiviral	AmpC detergent
C=CCN(c1nc(C)c(Br)c(OC)n1)S(=O)(=O)c1ccc(C)cc1	1%	-15%	-7%	-17	-5%
O=C(Nc1ccc(F)c(F)c1)c1ccc(-n2cncn2)c([N+](=O)[O-])c1	22µM*	-3%	-14%	-18	4%
CC(C)Oc1ccc(C(=O)Nc2nc3c(s2)CC(C(C)(C)C)CC3)cc1 (stereo unspecified)	nt	nt	?	?	3%
COc1ccc2cc(CN(CC3CCCO3)C(=S)Nc3ccccc3)c(=O)[nH]c2c1 (stereo unspecified)	?	32%	0%	-73*	-5%
CC(=O)Nc1ccc(S(=O)(=O)NCCN2CCNC2=O)cc1Cl	14%	-5%	-3%	5	5%
COc1ccc(NC(=O)CSc2nc(O)cc(=O)n2-c2ccccc2)cc1	3%	-21%	-13%	nt	9%
CCOC(=O)C(NC(=O)c1cccc(Cl)c1)(Nc1sc2c(c1C(N)=O)CCC2)C(F)(F)F (stereo unspecified)	13µM*	-49%	?	-27	?
Cc1ccc(S(=O)(=O)N2CCC(=O)N(CCOC(=O)NCc3ccccc3)CC2)cc1	-1%[8.37 µM]	56%	22%	14	-16%
Cc1ccc2nc(SCC(=O)N3CCC4(CC3)CC4C(=O)Nc3ccc(F)c(F)c3)[nH]c2c1 (stereo unspecified)	nt	nt	-4%	nt	nt
COc1cc(-c2cccc([C@H]3[C@@H]4C=CC[C@@H](C)[C@@H]4C(=O)N3Cc3ccccc3)c2)cc(OC)c1OC	10µM*	53%	-2%	-2	nt
COc1cccc2cc(C(=O)NCCc3c(C)[nH]c4ccc(F)cc34)c(=O)oc12	nt	nt	-19%	6	2%
CCOC(=O)c1ccc(NC(=S)N2CCC(O)CC2)cc1	8%	-21%	52%	-3	-5%
O=C(O)c1ccc(/C=C2\COc3ccccc3C2=O)cc1	-5%	-19%	22µM*	33	2%
Cc1nc2c(OCc3ccc(F)cc3)cccn2c1N(C)C(=O)CCC1CCCC1	nt	nt	?	24	nt
Cc1cc(C)c2c(=N)c3ccccc3n(CCCCCCCCn3c4ccccc4c(=N)c4c(C)cc(C)nc43)c2n1	-25%	nt	0%	-75*	nt
COc1ccc(N(Cc2ccccc2)C(=O)CSc2nnc(Cn3nnc4ccccc43)o2)cc1	14µM*	-10%	?	-23	-9%
N#CC1=C2SCN(c3ccccc3)CN2C(=O)CC1c1ccccc1Cl (stereo unspecified)	-1%	-43%	-21%	-1	-13%
O=[N+]([O-])c1ccc(-c2ccc(S(=O)(=O)NCCN3CCCC3)cc2)cc1	10µM*	-3%	-24%	-71*	-5%
O=C(N/N=C/c1cccc(O)c1)c1ccc2c(c1)OCCO2	8%	-23%	57%	157	-6%
CN1CCC(N(C)S(=O)(=O)c2ccc(NC(=O)COc3ccc(Br)cc3Cl)cc2)CC1	10µM*	214%	-4%	-21	-14%
CC(OC(=O)c1ccc(NS(=O)(=O)c2ccc3[nH]c(=O)[nH]c3c2)cc1)C(=O)Nc1ccc(Cl)cc1 (stereo unspecified)	?	-42%	-19%	6	-13%
CCOc1ccc(NS(=O)(=O)c2c(C)nc3sccn3c2=O)cc1	0%	-2%	-13%	-100*	-5%
S=C(NCC1CCCO1)N1CCN(c2nc(-c3ccc(Cl)cc3)cs2)CC1 (stereo unspecified)	?	29%	16µM*	-63*	-3%

Screens: PubChem BioAssay, National Center for Advancing Translational Sciences (NCATS)
